Data from the supplement of paper PMC9694430.

Legend:
Experiment in all cases: thermal shift delta Tm vs DMSO control; higher = stronger stabilization (binding)
Conditions in all cases: 12.5 µM; protein concentration 2 µM
[1] = test system: LOC_OS01G57100-cb003
Procedure, shortened: (§1)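 Compounds dissolved in DMSO were added to purified rice kinase domain constructs, which had been expressed in E. coli, for differential scanning fluorimetry. Each well held 19.5 μl of 2 μM kinase in 100 mM potassium phosphate pH 7.5, 150 mM NaCl, 10% glycerol and 5 × SYPRO Orange. Fluorescence was followed from 25°C to 95°C at a rate of 0.05°C/s. Shifts in Boltzmann-fitted melting temperature are triplicate means relative to DMSO-only protein.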

[2] = test system: LOC_OS01G60330-cb001
Procedure, shortened: as §1

[3] = test system: LOC_OS01G60700-cb002
Procedure, shortened: as §1

[4] = test system: LOC_OS01G63280-cb003
Procedure, shortened: as §1

[5] = test system: LOC_OS01G67340-cb003
Procedure, shortened: as §1

[6] = test system: LOC_OS01G70970-cb002
Procedure, shortened: as §1

[7] = test system: LOC_OS02G07810-cb001
Procedure, shortened: as §1

[8] = test system: LOC_OS02G08530-cb003
Procedure, shortened: as §1

[9] = test system: LOC_OS02G14120-cb001
Procedure, shortened: as §1

[10] = test system: LOC_OS02G17970-cb001
Procedure, shortened: as §1

CC(C)S(=O)(=O)c1ccc2nccc(Nc3ccc4scnc4c3)c2c1
thermal shift delta Tm [1]: 1.27 °C | thermal shift delta Tm [2]: 0.31 °C | thermal shift delta Tm [3]: 0.69 °C | thermal shift delta Tm [4]: 0.17 °C | thermal shift delta Tm [5]: 0.82 °C | thermal shift delta Tm [6]: 0.33 °C | thermal shift delta Tm [7]: -0.59 °C | thermal shift delta Tm [8]: 1.18 °C | thermal shift delta Tm [9]: 1.58 °C | thermal shift delta Tm [10]: 1.42 °C

C[C@@H]1COCCN1c1cc(C2([S@](C)(=N)=O)CC2)nc(-c2cc[nH]c3nccc2-3)n1
thermal shift delta Tm [1]: 0.97 °C | thermal shift delta Tm [2]: 0.61 °C | thermal shift delta Tm [3]: 0.22 °C | thermal shift delta Tm [4]: -0.13 °C | thermal shift delta Tm [5]: 0.47 °C | thermal shift delta Tm [6]: 0.14 °C | thermal shift delta Tm [7]: 0.56 °C | thermal shift delta Tm [8]: 0.49 °C | thermal shift delta Tm [9]: 0.92 °C | thermal shift delta Tm [10]: 0.47 °C

Cc1ncc(CO)c(CO)c1O [Pyridoxine]
thermal shift delta Tm [1]: -0.85 °C | thermal shift delta Tm [2]: -0.2 °C | thermal shift delta Tm [3]: -0.29 °C | thermal shift delta Tm [4]: -0.26 °C | thermal shift delta Tm [5]: 0.08 °C | thermal shift delta Tm [6]: 0.33 °C | thermal shift delta Tm [7]: -0.63 °C | thermal shift delta Tm [8]: 0.26 °C | thermal shift delta Tm [9]: 0.41 °C | thermal shift delta Tm [10]: 0.66 °C

CC(C)(C)c1nc(-c2ccc(NC(=O)Nc3cccc(C(F)(F)F)c3)c3ccccc23)c2c(N)nccn12 [kira6]
thermal shift delta Tm [1]: 0.63 °C | thermal shift delta Tm [2]: 1.17 °C | thermal shift delta Tm [3]: 0.03 °C | thermal shift delta Tm [4]: 14.6 °C | thermal shift delta Tm [5]: 8.45 °C | thermal shift delta Tm [6]: 0.75 °C | thermal shift delta Tm [7]: 0.03 °C | thermal shift delta Tm [8]: 2.22 °C | thermal shift delta Tm [9]: 2.07 °C | thermal shift delta Tm [10]: 1.1 °C

O=c1c(O)c(-c2ccc(O)c(O)c2)oc2cc(O)cc(O)c12 [Quercetin]
thermal shift delta Tm [1]: 2.71 °C | thermal shift delta Tm [2]: 8.09 °C | thermal shift delta Tm [3]: 0.35 °C | thermal shift delta Tm [4]: 10.7 °C | thermal shift delta Tm [5]: 5.98 °C | thermal shift delta Tm [6]: 2.14 °C | thermal shift delta Tm [7]: 2.05 °C | thermal shift delta Tm [8]: 2.33 °C | thermal shift delta Tm [9]: 3.39 °C | thermal shift delta Tm [10]: 1.77 °C

COc1cc2c(Oc3ccc4[nH]c(C)cc4c3F)ncnc2cc1OCCCN1CCCC1 [Cediranib (AZD2171)]
thermal shift delta Tm [1]: 0.31 °C | thermal shift delta Tm [2]: 1.14 °C | thermal shift delta Tm [3]: 0.79 °C | thermal shift delta Tm [4]: 0.02 °C | thermal shift delta Tm [5]: 0.06 °C | thermal shift delta Tm [6]: 0.42 °C | thermal shift delta Tm [7]: 0.2 °C | thermal shift delta Tm [8]: 0.41 °C | thermal shift delta Tm [9]: 0.33 °C | thermal shift delta Tm [10]: 0.26 °C

CN1CCN(c2ccc3nc(-c4c(N)c5c(F)cccc5[nH]c4=O)[nH]c3c2)CC1 [Dovitinib (TKI-258) Dilactic Acid]
thermal shift delta Tm [1]: 1.5 °C | thermal shift delta Tm [2]: 13.5 °C | thermal shift delta Tm [3]: 1.33 °C | thermal shift delta Tm [4]: 1.22 °C | thermal shift delta Tm [5]: 6.31 °C | thermal shift delta Tm [6]: 7.56 °C | thermal shift delta Tm [7]: 1.75 °C | thermal shift delta Tm [8]: 4.53 °C | thermal shift delta Tm [9]: 6.88 °C | thermal shift delta Tm [10]: 0.5 °C

CN(C)C/C=C/C(=O)Nc1cc2c(Nc3ccc(F)c(Cl)c3)ncnc2cc1O[C@H]1CCOC1 [Afatinib (BIBW2992) Dimaleate]
thermal shift delta Tm [1]: 0.18 °C | thermal shift delta Tm [2]: 1.16 °C | thermal shift delta Tm [3]: 1.57 °C | thermal shift delta Tm [4]: 1 °C | thermal shift delta Tm [5]: 0.71 °C | thermal shift delta Tm [6]: -0.12 °C | thermal shift delta Tm [7]: 0.8 °C | thermal shift delta Tm [8]: 1.12 °C | thermal shift delta Tm [9]: 2.75 °C | thermal shift delta Tm [10]: 1.68 °C

O=C(NOCC1CC1)c1ccc(F)c(F)c1Nc1ccc(I)cc1Cl
thermal shift delta Tm [1]: 2.41 °C | thermal shift delta Tm [2]: 2.82 °C | thermal shift delta Tm [3]: 2.16 °C | thermal shift delta Tm [4]: 0.93 °C | thermal shift delta Tm [5]: 0.18 °C | thermal shift delta Tm [6]: 1.09 °C | thermal shift delta Tm [7]: 1.23 °C | thermal shift delta Tm [8]: 1.11 °C | thermal shift delta Tm [9]: 1.97 °C | thermal shift delta Tm [10]: 1.54 °C

CNC(=O)c1ccccc1Nc1cc(Nc2ccc(N3CCOCC3)cc2OC)ncc1C(F)(F)F
thermal shift delta Tm [1]: 2.14 °C | thermal shift delta Tm [2]: 0.41 °C | thermal shift delta Tm [3]: 1.89 °C | thermal shift delta Tm [4]: 0.52 °C | thermal shift delta Tm [5]: 3.13 °C | thermal shift delta Tm [6]: 10.3 °C | thermal shift delta Tm [7]: 0.91 °C | thermal shift delta Tm [8]: 3.96 °C | thermal shift delta Tm [9]: 9.46 °C | thermal shift delta Tm [10]: 2.18 °C
